Test in all cases: Cytotoxic Profiling of Annotated Libraries Using Quantitative High-Throughput Screening (AID 1296008); also: nearly all actives have a fitted effect of over 60% in size
Holding throughout (conditions): Five cell lines viability, CellTiter-Glo ATP luminescence, 48-72 h; max response: active compounds read low

Assay [1] has as its system CRL-7250. The essentials: (§1)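 Cells exposed to compounds for 48 or 72 hr at 37 degrees Celsius. Viability read as ATP-coupled luminescence with CellTiter-Glo after 10 min at room temperature.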
Assay [2] relates to HEK293. The essentials: as §1
The subject of assay [3] is HaCat. Summed up: as §1
Assay [4] has as its system KB-3-1. Summed up:
as §1

The subject of assay [5] is NIH3T3. The essentials:
as §1

Records with an inconclusive call do not appear. A number with no mark means an inactive call. Activity calls are given as the source filed them. Calls follow the shape of the dose curve; as a rule, active = well fitted inhibition curve with a large enough effect; inconclusive = small, poorly fitted or top-dose-only effect; inactive = flat fitted curve, though single readings scatter.
% is scaled to controls: 0 for no effect and ±100 for the full control effect; potency is read from the fitted curve at half-maximal effect.

Regarding `O=C(OC[C@H]1O[C@H](O[C@H]2CO[C@H](CO)[C@@H](O)[C@@H]2O)[C@H](O)[C@@H](O)[C@H]1O)c1ccccc1`, the max response is -5.33% in assay [1], -15.9% in assay [3], -0.911% in assay [4] and 4.33% in assay [5]. In addition, in assay [2], the molecule was called inactive.
For the molecule `COc1c(C)c(OCC=C(C)C)cc2c1CNC2=O`, the max response is -2.67% in assay [1], -5.13% in assay [2], -3.05% in assay [4] and -2.21% in assay [5]. Moreover, the molecule was called inactive in assay [3].
The corresponding values for `CCC[C@H](N[C@@H](C)C(=O)N1[C@H](C(=O)O)C[C@@H]2CCCC[C@@H]21)C(=O)O` are -2.24%, 3.79%, -5.15%, -10.2% and “inactive”.
In the case of `CC1CCC2C(C(=O)O)=CC3(O)CC(C)(C)CC123` (stereo not given), the max response in assay [1] is 2.87%; in assay [3] it was 0.596%; in assay [4] it was 4.07%; in assay [5] it was 1.6%. For the same molecule, in assay [2], the call was inactive.
Consider `C=C[C@H]1[C@H](O[C@@H]2O[C@H](CO)[C@@H](O)[C@H](O)[C@H]2O)OC=C(C(=O)OC)[C@H]1CCO`, for which the max response in assay [1] was -6.38%; in assay [2], 2.87%; in assay [4] it was 5.52%; in assay [5] it was -6.64%. The molecule was classed as inactive in assay [3].
As for `Cc1onc(-c2ccccc2Cl)c1C(=O)N(C)c1ccc(Cl)cc1`, the molecule was called inactive in assay [1], in assay [3] and in assay [5]. Moreover, the results for the max response in assay [2] and in assay [4] were -12.8% and 4.59%, respectively.
Regarding `O=c1[nH]ccc2nc(-c3ccc(CN4CCC(c5nc(-c6ccccn6)n[nH]5)CC4)cc3)c(-c3ccccc3)cc12`, the call in assay [1], in assay [3] and in assay [5] was inactive. In addition, in assay [2], the Potency is 5.17 µM (active). In addition, in assay [4], the max response is -16.7%.
`O=C(O)c1cccc(C(=O)CCC2OC(n3cnc4c(=O)[nH]cnc43)C(O)C2O)c1` (stereo not given): the call in assay [1], in assay [3] and in assay [5] was inactive. Moreover, the max response in assay [2] is -2.52%; in assay [4] it was 3.59%.
Take `COC(=O)[C@H](Cc1cccc(C(=N)N)c1)[C@@H](C)NC(=O)c1ccc(-c2cc[n+]([O-])cc2)cc1`: the max response in assay [1] was -2.22%; in assay [2], 3.53%; in assay [5], 0.404%. Besides, the call in assay [3] and in assay [4] was inactive.
Consider `CC(C)c1ccc2c(c1)C(O)CC1C(C)(CO)CCCC21C` (stereo not given), for which the max response in assay [1] was -14%; in assay [2] it was -7.86%; in assay [4], 9.46%; in assay [5], -1.6%. Further, the call in assay [3] was inactive.
For `CC(=O)O[C@H]1C[C@@H](O)C(C)(C)C2C[C@@H](OC(C)=O)[C@]3(C)C(CC[C@@]4(C)[C@H](c5ccoc5)OC(=O)[C@H]5O[C@]543)[C@]21C` (stereo not given in full), the max response in assay [1] is -9.34%; in assay [2], -3.17%; in assay [5] it was 1.84%. Moreover, the result in assay [3] and in assay [4] was inactive.
Turning to `CC(C)(O)C1CCC2(C)CCCC(C)(O)C2C1` (stereo not given), the max response in assay [1] was -27.4%; in assay [2], 2.93%; in assay [4], 8.99%. Further, the call in assay [3] and in assay [5] was inactive.
Consider `C[C@@H]1O[C@@H](O[C@H]2[C@@H]3C=CO[C@@H](O[C@@H]4O[C@H](CO)[C@@H](O)[C@H](O)[C@H]4O)[C@@H]3[C@@]3(CO)O[C@@H]23)[C@H](OC(=O)/C=C/c2ccc(O)cc2)[C@H](O)[C@H]1O`, for which the max response in assay [1] is -20.4%; in assay [2], -82.6%; in assay [3] it was -0.452%; in assay [4], -12.9%. Further, the call in assay [5] was inactive.
For `Cc1oc2nc3c(c(NC(=O)CN4CCCC4=O)c2c1C)CCCC3`, the max response was 3.82% in assay [1], -1.01% in assay [2] and 8.69% in assay [4]. In addition, the molecule was called inactive in assay [3] and in assay [5].
For `COc1c2c(c(C)c3c1C(=O)OC3)OC1(C)CC(O)C34OC(OC)(CC(O)C3(C)C1C2)OC4(C)C` (stereo not given), the max response in assay [1] was 0.784%; in assay [2], -15.9%; in assay [4], 4.03%; in assay [5] it was 1.57%. The result in assay [3] was inactive.
On to `CCCC1=CC2=C(CO1)C(=O)C(C)(O)C(OC(=O)c1c(C)cc(OC)cc1O)C2` (stereo not given), for which the values for the max response in assay [1] and in assay [2] were -6.12% and -3.53%, respectively. The molecule was classed as inactive in assay [3], in assay [4] and in assay [5].
As to H-DPPDPDRFYGMM-NH2, the outcome in assay [1], in assay [4] and in assay [5] was inactive. The max response in assay [2] was -1.35%; in assay [3] it was -3.96%.
In the case of `CNC(=O)c1ccc2c(c1)CCO[C@H]2CCN1CCN(c2ccc(C(N)=O)cc2)CC1`, the max response was 0.998% in assay [1], 3.1% in assay [2] and -1.44% in assay [4]. Further, the outcome in assay [3] and in assay [5] was inactive.
Turning to `CC(C)/C=C1/NC(=O)C(C(C)C)n2c1nc1c(O)cccc1c2=O` (stereo not given), the molecule was called inactive in assay [1] and in assay [3]. Also, the max response in assay [2] was -10.9%; in assay [4] it was 3.96%; in assay [5], -2.82%.
`CC(=O)OC1(C)CC(O)C2(O)C=COC(OC3OC(CO)C(O)C(O)C3O)C12` (stereo not given): the molecule was classed as inactive in assay [1] and in assay [5]. Moreover, the max response in assay [2] is 4.36%; in assay [3] it was 0.0573%; in assay [4], 3.54%.

(Values after PubChem BioAssay (NCATS).)
